This is a sample that favours compounds with a hit; in the whole collection about 0.7% have one here.
MKP-1 inh: blocks human MKP-1 phosphatase activity; AID 374; P28562; inhibition, %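 (compounds tested at a single concentration somewhere between 10 and 100 µM)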; recombinant MKP-1, OMFP hydrolysis fluorescence; 65,000 compounds, 0.15% hits;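 active = inhibition above about 50%, limit read from the data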;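 note: 0% = DMSO max control wells and 100% = wells with enzyme stopped by NaOH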
HePTP inhibitor: blocks human HePTP tyrosine phosphatase; recombinant HePTP phosphatase activity, OD absorbance; P35236; 110,000 compounds, 0.64% hits; inhibition, % at 20 µM; AID 521; in the data active = inhibition above about 50%;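 note: plate controls were vehicle for no effect and reference inhibitor for full effect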
Cdc25B inh: human M-phase inducer phosphatase 2 inhibition | P30305 | AID 368 | 65,000 compounds, 0.1% hits | inhibition, %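 (compounds tested at 10 µM final in the well)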 | recombinant Cdc25B, OMFP fluorescence Ex485/Em525; in the data active = inhibition above about 50%
Target sequence (P30305 whole entry, looked up): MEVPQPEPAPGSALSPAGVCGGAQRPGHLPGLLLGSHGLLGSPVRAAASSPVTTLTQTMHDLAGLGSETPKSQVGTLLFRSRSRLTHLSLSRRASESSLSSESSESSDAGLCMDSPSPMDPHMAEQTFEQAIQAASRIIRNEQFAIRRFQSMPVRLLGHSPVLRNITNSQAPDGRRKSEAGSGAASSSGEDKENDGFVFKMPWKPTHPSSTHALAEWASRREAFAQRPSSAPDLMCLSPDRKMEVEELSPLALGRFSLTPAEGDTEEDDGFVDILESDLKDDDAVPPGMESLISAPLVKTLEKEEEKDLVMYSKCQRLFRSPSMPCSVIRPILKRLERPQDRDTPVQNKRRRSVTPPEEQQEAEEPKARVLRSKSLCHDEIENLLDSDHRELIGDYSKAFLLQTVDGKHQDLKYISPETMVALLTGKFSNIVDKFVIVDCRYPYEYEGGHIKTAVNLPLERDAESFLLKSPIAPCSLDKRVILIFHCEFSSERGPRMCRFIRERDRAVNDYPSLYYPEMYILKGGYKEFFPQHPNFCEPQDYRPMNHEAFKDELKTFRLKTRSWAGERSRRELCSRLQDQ
Starred values were filed as active, the others as inactive; ? = inconclusive; · = no result shown.

SMILES	MKP-1 inh	HePTP inhibitor	Cdc25B inh
CN1Cc2cc(C(=O)c3cc(Cl)cc(CSc4ncccn4)c3O)cnc2NC1=O	55*	4	5
C=C(Br)CSc1nc2ccccc2[nH]1	·	1	·
Cn1c(COc2nnc(-c3ccccc3)c3ccccc23)nc2ccccc21	·	-7	·
CC1=NN(c2ccc(Cl)c(C(=O)O)c2)C(=O)/C1=C\c1ccco1	·	73*	·
c1ccc(-c2ccc(-c3nc(-c4ccccc4)no3)cc2)cc1	·	0	·
CCOc1ccc(N2C(=O)CC(N3CCN(c4cccc(Cl)c4)CC3)C2=O)cc1 (configuration not stated)	·	-14	·
Cc1nc(Nc2nc(O)cc(=O)[nH]2)nc2c(C)cccc12	·	103*	·
CC(=O)C1=C(O)C(=O)N(CC2CCCO2)C1c1cccc([N+](=O)[O-])c1 (configuration not stated)	·	3	·
O=C(Nc1ccc(Cl)cc1)Nc1ccc2c(c1)OCCO2	·	105*	·
O=C(/C=C/c1ccco1)Nc1ccccc1C(=O)O	·	96*	·
O=C(CSc1nc2ccc(N3C(=O)c4ccccc4C3=O)cc2s1)Nc1cccc([N+](=O)[O-])c1	·	80*	·
CC(=O)NC1=NC(=O)/C(=C\c2ccc(-c3ccccc3C(=O)O)o2)S1	·	51*	·
O=C1NN(c2ccc(F)c(Cl)c2)C(=O)/C1=C\c1ccco1	·	99*	·
COc1ccc(C(=S)N2CCCC2)c(OC)c1	·	94*	·
O=C(O)c1cc(-c2ccc(/C=N/n3cnnc3)o2)ccc1O	·	103*	·
CC1=NN(c2ccc(Cl)c(Cl)c2)C(=O)/C1=C/c1ccco1	·	5	·
NC1=NC(=O)/C(=C/c2ccccc2[N+](=O)[O-])S1	·	-10	·
CCCCN1C(=O)/C(=C\c2ccco2)SC1=S	·	-7	·
COC(=O)c1sc(NC(=O)CCc2ccccc2)c(C(=O)OC)c1C	·	104*	·
Cc1cc(Cl)ccc1OCCN1CCOCC1	·	6	·
COC(=O)CCC(=O)NNc1ccc([N+](=O)[O-])cc1	·	60*	·
Cc1ccc(C23CC4CC(CC(C(=O)Nc5ccc(F)cc5F)(C4)C2)C3)cc1	·	72*	·
CC(=O)c1ccc2c(c1)C1C=CCC1C(c1ccc(Cl)cc1)N2 (configuration not stated)	·	2	·
O=C1N=C(N=Nc2c(O)[nH]c3ccccc23)S/C1=C/c1ccc(Br)cc1	·	103*	·
O=C(CSc1ccccn1)Nc1ccc2c(c1)C(=O)c1ccccc1C2=O	·	105*	·
SMILES	MKP-1 inh	HePTP inhibitor	Cdc25B inh
CN(C)CCCN1C(=O)CSC1c1ccc(Cl)cc1 (configuration not stated)	·	9	·
Cc1ccc(C23CC4CC(CC(C(=O)Nc5cccc(C(=O)O)c5)(C4)C2)C3)cc1	·	2	·
Oc1cccc(C=NC2CCCCC2)c1	·	64*	·
COC(=O)CCC(=O)Nc1ccc(NC(=O)CCC(=O)OC)cc1	-2	2	-7
CC1(C)NC(=O)N(CC(O)COc2cccc(F)c2)C1=O (configuration not stated)	4	0	-11
CC(C)c1ccc(C=Nc2ccc3[nH]c(=O)[nH]c3c2)cc1	·	-9	·
C=CCN1C(=O)/C(=C\c2ccc(-c3cccc([N+](=O)[O-])c3)o2)C(=O)NC1=S	·	96*	·
COC(=O)c1c(NC(=O)CCc2ccccc2)sc2c1CCCC2	·	-20	·
Cc1ccccc1OCC(=O)NCc1ccccn1	·	2	·
COc1cc2c(=O)c3ccccc3sc2c(OC)c1OC	·	-18	·
COC(=O)C1=C(O)/C(=C/c2cc(C)n(-c3ccc(Cl)cc3Cl)c2C)N=C1C	·	-10	·
Cc1ccc(S(=O)(=O)N(Cc2ccccc2)c2ccccc2C(=O)NC(C)C)cc1	·	7	·
O=C(Nc1ccc(F)cc1F)c1cccc(I)c1	·	-23	·
COC(=O)c1sc(Nc2ccccc2)nc1C	-19	1	-6
Cn1c(=O)oc2cc(S(=O)(=O)NCCC(=O)NC3CCCc4ccccc43)ccc21 (configuration not stated)	7	8	-3
COc1ccccc1N1C(=O)C(=Cc2cccn2C)C(=O)NC1=S	·	102*	·
COc1ccc(Br)cc1C(=O)O	26	8	-6
C=CCN1C(=O)/C(=C\c2ccc(-c3ccc([N+](=O)[O-])cc3)o2)C(=O)NC1=S	·	102*	·
Cc1ccc2[nH]c3nc(N=Nc4c(O)[nH]c5c(Br)cc(Br)cc45)nnc3c2c1	·	9	·
O=C(N/N=C/c1ccc2c(c1)OCO2)c1sc2cc(Cl)ccc2c1Cl	·	58*	·
O=C(O)c1ccccc1SC1CC(=O)N(c2ccc([N+](=O)[O-])cc2)C1=O (configuration not stated)	·	-8	·
CC(=O)NC1=NC(=O)/C(=C\c2ccc(C)o2)S1	·	3	·
CC1(C)OC(=O)C(=Cc2ccc(I)o2)C(=O)O1	·	102*	·
COc1cc(/C=C2/C(=O)NN(c3ccc(Cl)cc3)C2=O)cc(Br)c1O	·	92*	·
CCCOc1cccc(C(=O)Nc2ccc(F)cc2)c1	·	-8	·
SMILES	MKP-1 inh	HePTP inhibitor	Cdc25B inh
[O-]/[N+](=C/c1cccnc1)c1ccc(Br)cc1	?	7	47
Cc1ccc(-n2nc3cc(C)c(NC(=O)COc4ccc(Cl)cc4)cc3n2)cc1	·	1	·
O=[N+]([O-])c1ccc(Cl)cc1NCCOc1ccc(F)cc1	·	-13	·
Cc1oc2ccc(OCc3ccc([N+](=O)[O-])cc3)cc2c1C(=O)OC(C)C	·	4	·
CC(=O)Nc1ccc(NS(=O)(=O)c2ccc(F)cc2)cc1	·	0	·
Cc1cc(OCC(=O)Nc2ccc3c(c2)OCO3)ccc1Cl	·	5	·
CCOc1ccc(NC(=O)c2ccc(S(=O)(=O)N3CCOCC3)cc2)c([N+](=O)[O-])c1	·	-13	·
O=C(O)CCCC(=O)OCc1ccco1	·	102*	·
O=C(COc1ccc(Cl)cc1)Nc1ccc2oc(-c3ccccc3F)nc2c1	·	57*	·
O=C1NC(=S)N/C1=C/c1ccc(-c2cccc(Cl)c2Cl)o1	·	13	·
CCC1=NN2C(=N)/C(=C/c3ccc(-c4ccc([N+](=O)[O-])cc4OC)o3)C(=O)N=C2S1	·	-12	·
Cc1ccc(O)c(C(=O)c2cnc3c(c2)CN(CCC(C)C)C(=O)N3)c1	25	7	2
CCOC(=O)C1=C(C)N=c2s/c(=C\c3cccs3)c(=O)n2C1c1ccc(OC)cc1 (configuration not stated)	·	7	·
O=C(Nc1cccc([N+](=O)[O-])c1)c1cc2ccccc2o1	·	2	·
Cc1ccc(OCC(=O)N(C)c2ccccc2)c(C)c1	·	5	·
NC(=O)N=Nc1c(O)[nH]c2ccccc12	·	-6	·
COc1ccc(N2C(=O)c3ccccc3NC2c2ccccc2)cc1 (configuration not stated)	·	2	·
Cc1cc(=O)[nH]c(Nc2nc(C)c3cccc(C)c3n2)n1	·	11	·
O=C(/C=C/c1ccco1)NCc1ccc(Cl)cc1	·	10	·
Cc1ccccc1NC(=O)c1ccccc1NC(=O)C(O)(c1ccccc1)c1ccccc1	·	-3	·
COc1cccc(N2CCN(C3CC(=O)N(c4cccc(Cl)c4)C3=O)CC2)c1 (configuration not stated)	-16	-4	92*
O=C1CS/C(=N\N=C\c2cn(Cc3ccc(Cl)cc3Cl)c3ccccc23)N1	·	66*	·
CCN1C(=O)/C(=C\c2ccc(-c3ccc([N+](=O)[O-])cc3Br)o2)SC1=S	·	-8	·
O=C(/C=C/c1ccccc1)N1CCN(c2ccc(Cl)cc2)CC1	·	-10	·
CCOC(=O)c1c(N)sc(C(=O)Nc2ccccc2OC)c1C	·	4	·
CCOC(=O)c1c(NC(=O)c2ccc(C)c(C)c2)sc(C(C)=O)c1C	·	-4	·
